Screening data: PubChem BioAssay, several laboratories
The list is not random: actives were taken first. Their share in the collection is about 0.54%.
ERp5 inh: inhibitors of ERp5-driven insulin aggregation, primary screen, biochemical, turbidity, absorbance 650 nm, single point; Protein disulfide-isomerase A6 (Homo sapiens), Q15084; 90 min; inhibition, % at 9.99 µM; 350,000 tested, 0.05% active; AID 651711, 2012;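 active = mean replicate inhibition above about 25%, with every replicate also reaching it, limit read from the data, passing the limit was not always enough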
PDI inh: inhibitors of human PDI, primary screen, biochemical, turbidity, single point, plate reader; Protein disulfide-isomerase (Homo sapiens), P07237; PDI insulin aggregation turbidity, A650, 90 min; inhibition, % at 10 µM; 350,000 tested, 0.052% active; AID 588391, 2011;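 active = mean inhibition across replicates of 30% or more, whatever share of single replicates reach that level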
Target sequence (P07237 whole entry, looked up): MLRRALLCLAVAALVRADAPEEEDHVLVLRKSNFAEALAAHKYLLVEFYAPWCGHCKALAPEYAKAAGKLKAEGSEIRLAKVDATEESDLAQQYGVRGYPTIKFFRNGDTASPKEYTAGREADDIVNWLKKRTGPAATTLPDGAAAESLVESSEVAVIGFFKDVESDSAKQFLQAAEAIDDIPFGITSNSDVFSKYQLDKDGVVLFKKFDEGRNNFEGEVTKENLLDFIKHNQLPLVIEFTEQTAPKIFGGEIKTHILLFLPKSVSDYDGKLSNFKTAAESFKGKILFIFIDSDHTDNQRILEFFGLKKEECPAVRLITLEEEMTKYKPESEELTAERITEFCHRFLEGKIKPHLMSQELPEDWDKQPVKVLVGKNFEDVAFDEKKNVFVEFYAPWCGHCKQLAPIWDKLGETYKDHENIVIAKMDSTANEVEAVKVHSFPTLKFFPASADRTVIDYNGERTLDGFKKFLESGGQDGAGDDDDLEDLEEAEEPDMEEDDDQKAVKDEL
Efflux pump mplx: inhibitors of Candida efflux pumps in yeast, primary screen, S. cerevisiae, Nile Red, multiplex. S. cerevisiae Candida pump triplex. inhibition, % at 10 µM. 330,000 tested, 0.44% active. AID 485275, 2010;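 active = plate passing quality check with inhibition over a set limit, or well fluorescence over plate mean plus 4 SD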;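 note: Nile Red retained in pooled yeast measured as flow cytometry median fluorescence; 0% = buffer negative control and 100% = Enniatin B positive control; higher means more Nile Red kept so more efflux inhibition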
PvdQ inh: P. aeruginosa PvdQ acylase inhibitors, primary screen, biochemical, fluorescence, plate reader and imaging, single point; PvdQ acylase [Pseudomonas aeruginosa LESB58]; purified PvdQ acylase; inhibition, % at 10 µM; 340,000 tested, 0.063% active; in the data active = inhibition above about 30%, passing the limit was not always enough;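 note: 0% = vehicle neutral wells and 100% = reference inhibitor wells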
Rtt109 Vps75: inhibitors of C. albicans Rtt109/Vps75 HAT, primary screen, biochemical, ThioGlo CoA-SH fluorescence, plate reader | Histone acetyltransferase RTT109 (Candida albicans (strain SC5314 / ATCC MYA-2876)), … | purified Rtt109/Vps75, 4 h | inhibition, % at 34.9 µM | 330,000 tested, 0.16% active | AID 540336, 2011;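 active = inhibition of at least 50% in every replicate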
Yeast cmpd fluor: counter-screen for efflux pump inhibitors: compound fluorescence | shares compounds with Efflux pump mplx | S. cerevisiae AD/pABC3, flow cytometry | fluorescence ratio to DMSO, % at 10 µM | 1,700 tested, 4% active | AID 588517;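 active = fluorescence ratio to DMSO above its plate's cutoff, the plate mean ratio plus 5 SD, cut at about 210% in these data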;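 note: unstained yeast with no Nile Red so the signal is compound autofluorescence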
Mdr1 pump inh: inhibitors of Candida albicans Mdr1 efflux, confirmation, flow cytometry, singleplex, Cherry Pick1 set; shares compounds with Efflux pump mplx; S. cerevisiae AD/CaMDR1, Nile Red efflux; inhibition, % at 10 µM; 1,700 tested, 1% active; in the data active = inhibition above about 26%;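 note: 0% = DMSO vehicle and 100% = reference inhibitor; higher means more Nile Red retained so more efflux inhibition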
Cdr2 pump inh: inhibitors of Candida albicans Cdr2 efflux pump, confirmation, S. cerevisiae AD/CaCDR2, flow cytometry, cherry pick 1, singleplex | shares compounds with Efflux pump mplx | Nile Red retention | Nile Red retention ratio vs DMSO, % at 10 µM | 1,700 tested, 4% active | AID 588520, 2011; in the data active = Nile Red retention ratio vs DMSO above about 190%;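 note: higher ratio means more blocking of Cdr2 efflux of the dye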
Cdr1 pump inh: inhibitors of Candida albicans Cdr1 efflux pump, confirmation, S. cerevisiae AD/CaCDR1, flow cytometry, cherry pick 1, singleplex | shares compounds with Efflux pump mplx | Nile Red efflux | inhibition, % at 10 µM | 1,700 tested, 1% active | AID 588522, 2011;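 active = inhibition above the screen-wide mean plus twice its standard deviation, cut at about 32% in these data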
Starred values were filed as active, the others as inactive; ? = inconclusive; · = not tested or not shown.

SMILES	ERp5 inh	PDI inh	Efflux pump mplx	PvdQ inh	Rtt109 Vps75	Yeast cmpd fluor	Mdr1 pump inh	Cdr2 pump inh	Cdr1 pump inh
COc1ccc(-n2ncc3c2CC(C)(C)CC3NC(=O)c2cnc(C)cn2)cc1 (stereo not given)	6.1	5.0	0.0	-8.0	2.7	104.6	-0.1	95.6	-0.1
C[C@H](CO)N1C[C@H](C)[C@@H](CN(C)S(=O)(=O)c2ccc(Cl)cc2)Oc2ccc(NC(=O)CCN3CCOCC3)cc2CC1=O	-4.4	·	·	·	·	·	·	·	·
O=C(C[C@@H]1C[C@H]2c3cc(NC(=O)CC4CC4)ccc3O[C@H]2[C@H](CO)O1)NCc1ccc2c(c1)OCO2	-8.9	·	·	·	·	·	·	·	·
c1ccc(-c2nnc(-c3ccco3)o2)cc1	·	-3.7	-0.1	-5.5	-8.7	·	·	·	·
CCOC(=O)c1c(C)n(C)c2ccc(OCC(O)CNC(CC)CO)cc12 (stereo not given)	·	1.5	-0.1	-7.5	?	·	·	·	·
COc1ccc(S(=O)(=O)N(C)C[C@H]2Oc3c(NC(=O)c4cc(C)nn4C)cccc3C(=O)N([C@H](C)CO)C[C@@H]2C)cc1	4.4	·	·	·	·	·	·	·	·
COc1cccc(C(=O)NC2CC(C)(C)Cc3c2cnn3-c2cccc(F)c2)c1OC (stereo not given)	4.0	-1.9	-0.1	0.7	-0.6	106.7	-0.2	106.3	0.0
O=C(Cc1ccccn1)N1CC(=O)N2[C@@H](CO)[C@H](c3ccc(C#CC4CCCCC4)cc3)[C@@H]2C1	2.0	·	·	·	·	·	·	·	·
CC(=O)c1ccc(C(=O)NC2CC(C)(C)Cc3c2cnn3-c2ccccc2)cc1 (stereo not given)	5.1	3.6	0.0	-4.1	15.2	·	·	·	·
O=C(C[C@H]1C=C[C@H](NC(=O)C2CCOCC2)[C@H](CO)O1)Nc1ccccc1	1.9	·	·	·	·	·	·	·	·
C[C@@H]1CCCCO[C@@H](CN(C)Cc2ccc3c(c2)OCO3)[C@H](C)CN([C@@H](C)CO)C(=O)c2cc(NC(=O)NC3CCCCC3)ccc2O1	-3.4	·	·	·	·	·	·	·	·
N#Cc1cc([N+](=O)[O-])ccc1NCCc1ccccn1	3.1	3.8	3.5*	-4.6	-1.5	116.4	0.1	120.5	-0.1
CO[C@@H]1CN(C)C(=O)c2ccc(NC(C)=O)cc2OC[C@@H](C)N(C(=O)c2ccccn2)C[C@H]1C	-0.9	·	·	·	·	·	·	·	·
C[C@]12CCC3C4(C=CC5(C=C4C(=O)C4CCCCC4)C[C@@H](O)CC[C@]35C)C1CC[C@@]2(O)CN1CCC(n2c(=O)[nH]c3ccccc32)CC1 (stereo not given in full)	2.5	·	·	·	·	·	·	·	·
COc1ccccc1C1CCN(Cc2c(C)[nH]c3ccccc23)CC1	-1.2	9.6	0.9*	-12.4	10.5	107.8	0.0	95.6	-0.1
Cc1ccc(S(=O)(=O)NN2C(=O)/C(=C/c3cccs3)SC2=S)cc1	-0.8	-4.7	0.1	8.3	31.7	98.2	-0.1	87.3	0.0
Nc1cc2c(cc1C(=O)c1ccccc1F)OCCO2	-2.5	0.8	0.1	-10.5	0.7	·	·	·	·
CCCC(=O)Nc1ccc(NC(=S)NC(=O)c2cccs2)cc1	5.8	-0.1	-0.2	-4.7	·	·	·	·	·
CCS(=O)(=O)N1CCCCN2[C@H](CO)[C@@H](c3ccc(C#Cc4ccccc4OC)cc3)[C@H]2C1	-0.5	·	·	·	·	·	·	·	·
